# Bim-Mcl-1 = inhibitors of Bim-Mcl-1 interaction, human; Q07820; Bead-based flow cytometry, Bim peptide-Mcl-1 binding; inhibition, % at 10 µM; 190,000 tested, 0.1% active; AID 1009; in the data active means inhibition above about 40%;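 further: 0% = no compound tracer wells and 100% = peptide blocker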
# Target sequence (Q07820 whole entry, looked up): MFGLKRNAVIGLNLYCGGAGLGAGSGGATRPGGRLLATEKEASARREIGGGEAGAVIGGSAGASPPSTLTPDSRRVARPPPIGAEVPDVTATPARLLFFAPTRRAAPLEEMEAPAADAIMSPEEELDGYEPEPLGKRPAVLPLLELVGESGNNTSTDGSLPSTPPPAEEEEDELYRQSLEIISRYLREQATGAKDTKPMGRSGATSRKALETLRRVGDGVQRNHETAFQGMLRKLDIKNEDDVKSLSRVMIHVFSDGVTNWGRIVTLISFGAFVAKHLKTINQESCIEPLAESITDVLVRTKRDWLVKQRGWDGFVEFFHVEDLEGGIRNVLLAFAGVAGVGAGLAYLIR
# GLD-1 TGE inh = GLD-1-TGE RNA interaction inhibition (C. elegans) | inhibition, % at 5.96 µM | 320,000 tested, 0.44% active | purified GLD-1 + fluorescein TGE RNA, fluorescence polarization | Q17339;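 active means percent inhibition above a per-plate cutoff, the plate mean of test compounds plus 3 SD, cut at about 30% in these data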;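 further: 0% = DMSO wells with GLD-1 and probe and 100% = wells lacking GLD-1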
# MCL1-BIM inh = disrupts human MCL1 binding to BIM-BH3 peptide; GST-MCL1 / FITC-Bim-BH3 fluorescence polarization; Q07820; 320,000 tested, 0.68% active; inhibition, % at 10.9 µM;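 active means inhibition above the mean inhibition of all tested compounds plus 3 SD, set per campaign, cut at about 40% in these data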;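 further: 0% = DMSO wells and 100% = unlabeled Bim-BH3 peptide control; higher means more loss of mP so more displacement of Bim peptide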
# Mcl1-Bid inh = disrupts binding of human Mcl-1 to Bid peptide. Q07820. TR-FRET Mcl-1/Bid-Dy647 peptide binding, 1536-well. inhibition, % at 21.7 µM. 220,000 tested, 0.97% active;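 active means compounds that cut the binding signal by more than half at the single screening dose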;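 further: His-tagged Mcl-1 with europium anti-His antibody binding Bid BH3 peptide; 0% = Mcl-1 plus peptide wells and 100% = peptide-only wells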
# Bcl-xL primary = inhibitors of human Bcl-xL. Q07817. 320,000 tested, 0.7% active. inhibition, % at 10.9 µM. GST-Bcl-xL / FITC-Bim BH3 peptide fluorescence polarization;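 active means inhibition above the mean of all tested compounds plus 3 SD, cutoff set per campaign, cut at about 30% in these data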;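 further: 0% = DMSO wells and 100% = unlabeled Bim-BH3 peptide competitor; inhibitors lower millipolarization by displacing the labeled peptide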
# Target sequence (Q07817 whole entry, looked up): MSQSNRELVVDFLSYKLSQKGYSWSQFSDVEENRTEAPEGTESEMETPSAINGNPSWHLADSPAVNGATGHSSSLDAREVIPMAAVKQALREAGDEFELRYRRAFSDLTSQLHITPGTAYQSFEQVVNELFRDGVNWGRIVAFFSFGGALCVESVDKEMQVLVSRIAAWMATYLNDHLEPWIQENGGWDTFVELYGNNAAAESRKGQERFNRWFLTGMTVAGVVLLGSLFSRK
# Mcl1-Noxa inh = Mcl-1/Noxa interaction inhibition; Q07820; TR-FRET Mcl-1/Noxa peptide binding, 2 h; inhibition, % at 21.7 µM; 220,000 tested, 1.5% active; AID 1022;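 active means compounds that cut the protein-peptide binding signal by more than 50% relative to plate controls in a single-dose test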;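 further: His-tagged Mcl-1 with rhodamine Noxa BH3 peptide and terbium anti-His antibody; 0% = Mcl-1 plus Noxa peptide wells and 100% = peptide-only wells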
# Numbers without * were called inactive; . = no result given. Hits are enriched below; roughly 2.3% of the tested compounds scored in any of these assays.
SMILES,Bim-Mcl-1,GLD-1 TGE inh,MCL1-BIM inh,Mcl1-Bid inh,Bcl-xL primary,Mcl1-Noxa inh
CCOC(=O)C1CCN(CC(=O)Nc2c(C(=O)OC)[nH]c3cccc(Cl)c23)CC1,0.0,3.9,-3.3,99.3*,-4.4,3.7
Cc1noc(NS(=O)(=O)c2ccc(NC(=O)CSc3nc4ccccc4s3)cc2)c1C,2.0,5.8,10.2,9.4,12.4,64.5*
COc1cccc(/C=N/Nc2ccc([N+](=O)[O-])cc2)c1O,.,-5.3,-46.7,.,-24.7,.
O=C1N=C(N2CCOCC2)S/C1=C\c1ccc(-c2ccccc2Cl)o1,-3.0,-1.9,31.3,1.6,40.0*,19.1
Cc1cccc(-n2ncc3c2CCCC3NC(=O)C2CCOCC2)c1C (centres undefined),.,3.1,7.3,.,4.7,.
CCC(C)(C)n1nnnc1C(C(C)C)N(Cc1ccco1)Cc1cc2cc3c(cc2[nH]c1=O)OCO3 (centres undefined),-1.0,28.1,46.3*,-11.2,45.5*,8.6
O=C(Cn1c(O)c(/C=C2\C=Nc3ccccc32)sc1=O)N1CCOCC1,3.0,2.2,8.9,-21.3,3.9,0.6
Cc1cccc(NS(=O)(=O)c2ccc(C(=O)N3CCC3)cc2)c1C,.,0.4,1.3,.,3.1,.
CC(=O)c1ccc(N(CC(=O)NC2CCCCC2)C(=O)CNC(=O)c2ccco2)cc1,.,-2.2,-5.4,.,-1.4,.
COc1ccc(OCCNc2cc(N3CCCCC3)ccc2[N+](=O)[O-])cc1,-1.0,8.2,4.5,-5.9,3.4,8.7
CCCCN(C)S(=O)(=O)c1ccc(C(=O)N=c2sc3cc(NC(C)=O)ccc3n2C)cc1,-29.0,-5.4,-0.2,69.7*,4.0,28.6
COc1ccc(C2C=C(c3ccc(C)cc3)Nc3ncnn32)cc1 (centres undefined),-3.0,.,.,-112.8,.,8.9
O=C(NCc1ccccc1)c1sc(=S)n2c1[nH]c(=O)c1ccccc12,1.0,11.7,15.4,-21.2,9.0,51.6*
Cc1ccc(C)c(OC(C)C(=O)Nc2nccs2)c1 (centres undefined),.,2.7,6.9,.,-0.5,.
O=c1cc(-c2ccc([N+](=O)[O-])cc2)nc2cc(-c3ccc(F)cc3)[nH]n12,0.0,7.6,6.8,-46.4,9.4,64.6*
O=C(OCc1ccc(O)cc1)c1c(-c2ccsc2)oc2ccc(N3CCOCC3)cc12,.,8.0,3.3,.,4.4,.
CC(=O)Nc1ccccc1NC(=O)C/C(C)=N/NC(=O)Cc1cccc2ccccc12,.,3.3,9.3,.,5.2,.
CCN(CC)c1ccc(NC(=O)c2nc3nc(C)cc(C(F)F)n3n2)cc1,-4.0,-5.0,-5.7,-32.8,-3.1,57.6*
Cc1ccc(-c2nc(N3CCOCC3)sc2C(=O)N2CCOCC2)cc1,-3.0,-3.2,0.8,-16.4,-0.2,-0.2
COC(=O)c1c(C)[nH]c(C(C)=O)c1C,-3.0,3.5,7.7,0.8,5.8,8.1
O=C(O)c1ccccc1Nc1ccnc(C(F)(F)F)c1,.,6.1,4.3,.,0.9,.
O=C(Nc1ccc(Br)cc1)c1ccc(N2C(=O)C3CC=CCC3C2=O)cc1 (centres undefined),0.0,3.4,7.4,-33.2,2.9,58.5*
O=C(N/N=C/c1ccncc1)c1cccc(NC(=O)c2ccccc2Cl)c1,42.0*,-0.8,9.5,-13.0,2.1,17.9
CCOc1cc(N2CCOCC2)c(OCC)cc1NC(=O)CN1CCc2ccccc2C1,0.0,5.0,5.3,92.8*,5.3,18.2
CCOC(=O)c1c(NC(N)=O)sc(C)c1C,-1.0,6.2,-4.6,-67.0,5.0,-4.2
SMILES,Bim-Mcl-1,GLD-1 TGE inh,MCL1-BIM inh,Mcl1-Bid inh,Bcl-xL primary,Mcl1-Noxa inh
Cc1cc(=O)n2[nH]c(-c3ccc(F)cc3)cc2n1,-4.0,0.4,-5.9,-19.3,-6.3,6.1
Cc1cc(C)c2c(NC(=S)NC(=O)c3ccccc3)n[nH]c2n1,-1.0,-0.6,5.2,-19.7,4.9,10.7
COc1cccc(-c2nc(NCCN3CCOCC3)c3ccccc3n2)c1O,14.0,7.3,-0.9,-78.2,4.0,51.3*
O=C(COC(=O)c1ccco1)Nc1nc2c(F)c(F)c(F)cc2s1,.,0.8,5.5,.,-0.4,.
O=C(Nc1ccccc1)Nc1ccc2snnc2c1,-4.0,2.4,3.5,-7.6,-4.7,14.8
COC1=C/C(=C/c2c(N)n3nc(-c4ccc(C)cc4)sc3nc2=O)C=CC1=O,3.0,.,.,27.1,.,84.0*
CCOc1ccc(C2C=C(c3ccc(F)cc3)Nc3ncnn32)cc1 (centres undefined),0.0,44.1*,44.8*,-60.9,38.2*,-10.7
COc1ccccc1C(=O)Nc1ncc2c(n1)CC(c1ccco1)CC2=O (centres undefined),-1.0,-0.6,6.2,-7.9,8.7,53.5*
CCOc1cc(C2c3c(oc4ccccc4c3=O)C(=O)N2c2nccs2)ccc1O (centres undefined),.,-0.9,3.8,55.7*,-0.7,-30.6
CC1CN(C(=O)/C=C/c2ccc(SC(F)F)cc2)CC(C)O1 (centres undefined),.,2.3,5.2,.,3.2,.
O=C(Nc1ccccc1)c1sc(N2CCOCC2)nc1-c1ccccc1,-4.0,-1.1,7.0,2.4,3.8,-5.6
O=C(NCc1ccccc1)N1CCC(Cc2ccccc2)CC1,.,-2.0,7.6,.,2.7,.
COC(=O)c1ccc(C2c3c(oc4ccc(Cl)cc4c3=O)C(=O)N2CCN2CCOCC2)cc1 (centres undefined),.,1.4,-1.0,-9.3,5.1,0.9
Cn1c(SCC(=O)N/N=C/C=C\c2ccco2)nc2ccccc21,2.0,2.8,28.9,-36.7,11.9,24.4
O=C(CSc1cn(Cc2cccc(F)c2)c2ccccc12)NCc1ccc(F)cc1,-3.0,-0.1,-2.2,62.2*,1.4,4.5
O=[N+]([O-])c1cc(Cl)cc(/C=N\Nc2ccccn2)c1O,0.0,0.6,14.5,73.0*,4.4,-11.4
O=C1C(Cl)=C(N2CCCCC2)C(=O)C(Cl)=C1c1cnc(N2CCCCC2)s1,62.0*,.,.,64.6*,.,108.6*
Cn1c(/N=C/c2c(O)ccc3ccccc23)nc2ccccc21,2.0,5.2,33.7,56.5*,35.7*,23.2
CC(=O)c1ccc(OCC(O)CN2CCOCC2)cc1 (centres undefined),-2.0,2.9,-0.8,11.1,4.3,64.4*
O=C(NCC(O)CO)c1csc(Nc2cccc3ccccc23)n1 (centres undefined),.,9.4,5.8,.,3.6,.
CCOC(=O)C1=C(CC)OC(N)=C(C#N)C1c1ccc(OC)cc1OC (centres undefined),18.0,5.5,7.9,-28.9,6.0,-0.4
C[N+]1(CCC(=O)c2ccccc2)CCCCC1,-3.0,-1.5,-18.3,56.3*,-12.5,-11.8
Cc1cccc(NC(=O)COC(=O)c2cccc3c2C(=O)c2ccccc2C3=O)c1C,1.0,1.4,8.4,-7.6,16.4,4.8
CCOc1ccc(S(=O)(=O)c2c[nH]c3ccccc3c2=O)cc1,.,2.5,-2.8,.,1.2,.
CS(=O)(=O)NCc1ccc(C(=O)NCCOc2ccccc2)cc1,2.0,6.7,3.6,90.8*,3.1,33.6
O=C(CCN1CCCCC1)c1ccccc1,-4.0,6.5,5.2,-33.6,7.4,25.7
CC(=O)Nc1ccc(/C=N/NC(=S)NC(C)C)cc1,-1.0,6.8,12.6,5.6,6.5,52.5*
CCn1c(CSc2nnc(-c3ccncc3)n2CCOC)nc2cc(C(=O)O)ccc21,0.0,14.4,12.6,-19.0,12.2,0.1
